# Sm TGR inh = qHTS Assay for the Inhibitors of Schistosoma Mansoni Peroxiredoxins; purified TGR, DTNB reduction, TNB absorbance 405 nm; AID 485364, 2010; 3% of 360,000 active; Potency, µM (series often up to 114 µM), for inactives: at the top dose activity change, negative = inhibition, actives largely listed as inhibitors; also: potency is read from the fitted curve at half-maximal effect; % is scaled to controls: 0 for no effect and ±100 for the full control effect; nearly all actives have a fitted effect of over 60% in size
#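 First, TGR (20 nM dispensed) and NADPH were mixed with compound. Second, a 15 min room-temperature incubation followed. Third, further NADPH and then DTNB were added to start the reaction. Finally, TNB absorbance was monitored kinetically.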
# Shiga toxin inh = A qHTS for Small Molecule Inhibitors of Shiga Toxin. AID 2315, 2010. inhibition, % at 38.7 µM. Vero cells, Shiga toxin protein synthesis inhibition reporter. 9.2% of 290,000 active; in the data active = inhibition mostly above about 28%, no sharp cut-off; inactive = mostly below about 43%; also: 0% is about no effect
# CHX counter = Cycloheximide Counterscreen for Small Molecule Inhibitors of Shiga Toxin | cell reporter, cycloheximide protein synthesis inhibition counterscreen | 12% of 300,000 active | max response, %; in the data active = max response mostly above about 13%, no sharp cut-off; inactive = mostly below about 14%; also: read at 38.3 µM for the half of the compounds with a filed dose; 0% is about no effect
# TbPYK inhibitor = qHTS of Trypanosoma Brucei Inhibitors | Potency, µM (series often up to 76.8 µM), for inactives: top-dose activity, negative = inhibition, usual class: inhibitors | TbPYK enzyme, Kinase-Glo Plus ATP luminescence, 45 min | AID 624173, 2012 | pyruvate kinase (Trypanosoma brucei), Q57TT1 | 0.12% of 410,000 active; also: potency is read from the fitted curve at half-maximal effect; % is scaled to controls: 0 for no effect and ±100 for the full control effect; nearly all actives have a fitted effect of over 50% in size
#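 Glycolytic pyruvate kinase of T. brucei was incubated with substrate, test compound and 130 uM ADP for 45 minutes at room temperature. Luminescent Kinase-Glo Plus signal was measured after 10 minutes.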
# LmPK inhibitor = qHTS Assay for Inhibitors of Leishmania Mexicana Pyruvate Kinase (LmPK). Q27686. purified LmPK, Kinase-Glo ATP luminescence, 1 h. Potency, µM (top dose mostly 57.5 µM), for the others: at the highest dose activity change, negative = inhibition, hits mostly inhibitors. 0.37% of 290,000 active. AID 1721, 2009; also: potency is read from the fitted curve at half-maximal effect; % is scaled to controls: 0 for no effect and ±100 for the full control effect
#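 Kinase-Glo luminescence read after 1 h RT reaction of 0.1 nM LmPK with 0.5 mM PEP and 0.1 mM ADP. Activity scaled between uninhibited and enzyme-free controls.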
# FBPA Giardia inh = qHTS Assay for Inhibitors of Fructose-1,6-bisphosphate Aldolase from Giardia Lamblia | A8B2U2 | purified Giardia FBPA | Potency, µM (series often up to 59.6 µM), for the others: at the top dose activity, negative = inhibition, usual class: inhibitors | AID 2451, 2010 | 0.71% of 290,000 active; also: potency is read from the fitted curve at half-maximal effect; % is scaled to controls: 0 for no effect and ±100 for the full control effect; nearly all actives have a fitted effect of over 55% in size
# Target sequence (A8B2U2 whole entry, looked up): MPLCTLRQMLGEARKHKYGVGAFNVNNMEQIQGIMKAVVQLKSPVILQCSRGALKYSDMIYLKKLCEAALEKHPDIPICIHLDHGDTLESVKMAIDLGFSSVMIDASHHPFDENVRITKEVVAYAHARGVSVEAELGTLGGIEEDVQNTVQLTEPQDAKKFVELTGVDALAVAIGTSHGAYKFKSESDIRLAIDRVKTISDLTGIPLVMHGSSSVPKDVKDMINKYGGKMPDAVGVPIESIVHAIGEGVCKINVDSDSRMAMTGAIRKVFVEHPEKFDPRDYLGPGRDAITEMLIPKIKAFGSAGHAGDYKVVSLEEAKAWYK
#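 Giardia FBPA (40 nM reagent) was preincubated 10 min at RT with compound (up to 57.5 uM final), then substrate plus GAPDH/TPI/NAD/arsenate coupling system with diaphorase/resazurin was added; resorufin fluorescence (525/598 nm) was read after 20 min.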
# Active calls of the source: *; ? = inconclusive; . = no result shown; + = active, no number; [ ] = another dose, or the depositor's remark. The full list was thinned out, with hits kept by preference. Unless noted, calls follow the shape of the dose curve; as a rule, active = well fitted curve in the direction sought with a large enough effect; inconclusive = small, poorly fitted or top-dose-only effect, or another doubt; inactive = no such curve, though single readings can be large; an effect the other way counts as inactive or inconclusive.
SMILES,Sm TGR inh,Shiga toxin inh,CHX counter,TbPYK inhibitor,LmPK inhibitor,FBPA Giardia inh
Cn1ccc(C(=O)Nc2sc3c(c2C#N)CCC3)n1,?,12,16*,-19%,9%,.
O=C(Oc1ccc(N(C(=O)c2ccncc2)S(=O)(=O)c2ccc(F)cc2)cc1)c1ccncc1,28µM*,-13,9,-8%,4%,-3%
CNC(=S)N/N=C(\C)c1ccccc1,5.6µM*,75,7,-8%,1%,?
Cc1cccc(OCC(=O)Nc2ccc3c(C)cc(=O)oc3c2)c1,-6%,-3,5,-1%,2%,11%
CCC(=O)N(C)CCc1cc2c(c(OC)c1/C=N/Nc1ccc(C(=O)O)cc1)OCO2,80%,36,35*,-4%,0%,-12%
CCOC(=O)c1sc(N/N=C/c2ccccc2)nc1C,-14%,34*,85*,?,-1%,-9%
CSc1nsc(SCC(=O)Nc2ccccc2)n1,4%,34,40*,0%,-6%,1%
O=S(=O)(Nn1c(O)c(C=C2N=c3ccccc3=N2)sc1=S)c1ccccc1,11µM*,10,1,0%,5%,-1%
COc1ccc2c(c1)NP(=S)(Oc1ccccc1)N2 (stereo not drawn),-28%,86*,64*,-9%,?,?
Cc1csc(NC(=O)c2ccc(C)o2)n1,-1%,+,59*,-3%,-28%,0%
Cc1cc(C=C2C(=O)NC(=S)NC2=O)c(C)n1-c1ccc2c(c1)OCO2,?,24*,39*,?,-25%,-10%
O=C(/C=C/c1ccc(OC2CSC2)cc1)c1ccccc1,8%,125*,47*,?,25µM*,0%
O=C(Nc1cccc(F)c1)c1ccc(CSc2ccccc2)o1,-23%,95*,55*,3%,2%,-7%
COCCNC(=O)C(=O)N/N=C(\C)CC(=O)Nc1ccc(Cl)cc1Cl,-15%,-3,-2,6%,-5%,-3%
COc1cccc(CN2CC(C(=O)NCCN3CCOC3=O)CCC2=O)c1 (stereo not drawn),-4%,-6,-1,-5%,-3%,-5%
CC(C)(C)OC(=O)NCCCCCNC(=O)c1[nH]cnc1C(=O)Nc1ccon1,5%,.,.,2%,.,.
COc1cc(NS(=O)(=O)c2ccc(N/C=C\C(=O)c3ccc(F)cc3)cc2)nc(OC)n1,-8%,94*,71*,-9%,1%,8%
COC(=O)c1ccccc1-c1ccc(/C=N/NC(N)=O)o1,3%,9,0,3%,-4%,-8%
Cc1ccccc1CS(=O)(=O)CCC(=O)NCCCN1CCN(c2ccccc2F)CC1,9%,-3,-7,-8%,-3%,0%
Cc1cc(-c2ccccc2)nc2cc(C(=O)Nc3ccc(Cl)c(Cl)c3)nn12,43%,.,.,-2%,.,.
COc1cccc(OCc2nc3ccccc3[nH]2)c1,-10%,93*,36*,-2%,-12%,-3%
COc1ccc(NC(=O)CSc2nnnn2C2CC3C=CC2C3)cc1 (stereo not drawn),-3%,31,20*,5%,3%,.
O=C(Nc1nnc(-c2ccccc2Cl)o1)c1ccc(S(=O)(=O)N2CCCCCC2)cc1,-1%,-1,1,0%,-2%,?
CC1CCc2c(sc(NC(=O)Cn3nc(C(=O)O)c4ccccc4c3=O)c2C#N)C1 (stereo not drawn),28µM*,11,6,-9%,0%,11%
O=C(OCn1ncc(Br)c(Br)c1=O)c1ccccc1Cl,1.3µM*,-24,12,-25%,-3%,0%
SMILES,Sm TGR inh,Shiga toxin inh,CHX counter,TbPYK inhibitor,LmPK inhibitor,FBPA Giardia inh
COc1ccc2c(c1OC)C(=O)N1N=C(c3ccc(-c4ccccc4)cc3)CC21 (stereo not drawn),-5%,-15,1,1%,6%,11%
CC(=O)Nc1ccc2c(c1)nc1n2CCSC1,-9%,-42,1,4%,-1%,-10%
Cc1ccc(-c2cn3c(n2)CCCC3)cc1,0%,49,20,-1%,-2%,-28%
CC(=O)c1sc(NC(=O)C2(F)C(F)(F)C(F)(F)C(F)(F)C(F)(F)C2(F)F)nc1C,50µM*,25,13,-3%,0%,-8%
Cc1ccc(NC(=O)Cn2c(=O)oc3cc(S(=O)(=O)N4CCCCC4)ccc32)c(Cl)c1,2%,.,.,0%,.,.
COc1ccc(CN(C)C(C)C(=O)N(C)CC(=O)Nc2ccc(C)cc2)cc1F (stereo not drawn),-31%,.,.,1%,.,.
COc1ccc(C2(C)NC(=O)N(CC(=O)NC(C)c3ccc(CC(C)C)cc3)C2=O)cc1 (stereo not drawn),-4%,-6,-1,-10%,-2%,6%
Brc1ccc(C2=Nc3cccc4cccc(c34)N2)o1,?,1,-4,-2%,-4%,-21%
O=C(O)/C=C/C(=O)NNC(=O)c1cc(-c2ccccc2)n[nH]1,40µM*,-3,-1,?,2%,-16%
CC(C)=CCC/C(C)=C\CC/C(C)=C\CC/C=C(\C)CC/C=C(\C)CCC=C(C)C,.,.,.,-2%,.,.
COc1ccccc1Nc1nc(-c2ccccc2F)nc2ccccc12,-5%,.,.,-1%,.,.
Cc1cccc(NC(=O)CN(C)C(=O)C2CCCC2)c1C,-9%,.,.,2%,.,.
Cc1ccc(-c2nc(C#N)c(NCC3CCCO3)o2)cc1 (stereo not drawn),1%[57.1 µM],82*,25*,2%,-14%,2%
O=C(/C=C/c1ccc2c(c1)OCO2)NC1CCCC1,-11%,.,27*,0%,1%,5%
COc1cnn(-c2ccc(C)cc2)c(=O)c1Br,-2%,61,39*,-3%,2%,6%
Cc1cccc(C)c1OCc1cc(C(=O)N2CCC(c3ccccc3)CC2)no1,-5%,100*,41*,-10%,-2%,.
O=C(NS(=O)(=O)N1CCOCC1)C1=C(N2CCCC2)COC1=O,.,.,.,1%,.,.
CCC1(C)Cc2nc3[nH]c(=S)n(-c4ccc(C)cc4)c(=O)c3cc2CO1 (stereo not drawn),6.3µM*,11,-1,0%,4%,0%
CC(C)(C)NC(=S)Nc1ccc(Br)cc1,6%,58*,32*,3%,1%,2%
Cc1ccc(-n2cc(CN3CCN(C(=O)c4ncn[nH]4)CC3)c(-c3ccc(F)cc3)n2)cc1,2%,40,17*,-1%,-5%,-17%

# Screens deposited in PubChem BioAssay by National Center for Advancing Translational Sciences (NCATS).
